Screening results from PubChem BioAssay.
Bim-Mcl-1 = disrupts Bim peptide binding to human Mcl-1; Q07820; Bead-based flow cytometry, Bim peptide-Mcl-1 binding; inhibition, % at 10 µM; hit rate 0.1% among 190,000; AID 1009; in the data active = inhibition above about 40%;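 also: 0% = no compound tracer wells and 100% = peptide blocker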
Target sequence (Q07820 whole entry, looked up): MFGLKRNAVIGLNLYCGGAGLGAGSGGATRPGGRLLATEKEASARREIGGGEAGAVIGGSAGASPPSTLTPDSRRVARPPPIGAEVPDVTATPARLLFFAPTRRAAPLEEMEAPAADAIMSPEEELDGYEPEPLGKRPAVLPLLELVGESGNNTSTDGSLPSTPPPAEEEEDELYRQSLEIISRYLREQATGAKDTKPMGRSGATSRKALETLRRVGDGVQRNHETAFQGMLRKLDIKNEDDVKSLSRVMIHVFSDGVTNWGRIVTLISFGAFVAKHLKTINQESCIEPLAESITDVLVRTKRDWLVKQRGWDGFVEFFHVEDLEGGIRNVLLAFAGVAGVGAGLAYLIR
Mcl1-Noxa inh = disrupts binding of human Mcl-1 to Noxa peptide; Q07820; TR-FRET Mcl-1/Noxa peptide binding, 2 h; inhibition, % at 21.7 µM; hit rate 1.5% among 220,000; AID 1022;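 active = compounds that cut the protein-peptide binding signal by more than 50% relative to plate controls in a single-dose test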;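 also: His-tagged Mcl-1 with rhodamine Noxa BH3 peptide and terbium anti-His antibody; 0% = Mcl-1 plus Noxa peptide wells and 100% = peptide-only wells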
Mcl1 Bid PPI = disrupts binding of human Mcl-1 to Bid peptide | Q07820 | TR-FRET Mcl-1/Bid-Dy647 peptide binding, 1536-well | inhibition, % at 21.7 µM | hit rate 0.97% among 220,000 | AID 1021;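 active = compounds that cut the binding signal by more than half at the single screening dose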;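 also: His-tagged Mcl-1 with europium anti-His antibody binding Bid BH3 peptide; 0% = Mcl-1 plus peptide wells and 100% = peptide-only wells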
Arbovirus inh = blocks arbovirus infection; arbovirus infection cell-based antiviral screen; inhibition, % at 10 µM; hit rate 0.37% among 200,000; AID 1251; in the data active = inhibition above about 30%
14-3-3 Bad inh = disrupts binding of bovine 14-3-3 zeta to phospho-Bad peptide. AID 781. hit rate 0.71% among 220,000. P63103. TR-FRET 14-3-3zeta/Dy647-pBad peptide displacement, 1 h. inhibition, % at 21.7 µM;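 active = inhibition above about 70%, limit read from the data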;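 also: 0% = full 14-3-3 plus peptide FRET controls and 100% = background without 14-3-3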
Target sequence (P63103 whole entry, looked up): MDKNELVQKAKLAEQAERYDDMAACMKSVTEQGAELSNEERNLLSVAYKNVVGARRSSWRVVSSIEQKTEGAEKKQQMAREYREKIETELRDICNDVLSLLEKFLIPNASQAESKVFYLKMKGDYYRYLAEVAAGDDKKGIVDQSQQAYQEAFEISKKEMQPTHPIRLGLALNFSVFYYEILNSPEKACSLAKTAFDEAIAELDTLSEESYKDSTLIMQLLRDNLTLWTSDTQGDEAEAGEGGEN
An asterisk follows results filed as active; x = not tested or not shown; [ ] = remark or other dose. An excerpt weighted towards active compounds, which were near 3% of everything screened.

SMILES | Bim-Mcl-1 | Mcl1-Noxa inh | Mcl1 Bid PPI | Arbovirus inh | 14-3-3 Bad inh
CCOC(=O)CSc1nc(C2CC2)cc(-c2ccc(Cl)cc2)c1C#N | -4 | 3 | 97* | -14 | 6
Cc1nnc(SCC(=O)c2ccc(Br)cc2)s1 | -3 | -5 | -24 | 19 | 0
Cc1ccc(-c2csc(NC(=O)C3=NN(c4ccccc4)C(=O)CC3)n2)cc1 | 0 | 38 | -13 | 67* | -12
COCCn1nnnc1C(C(C)C)N1CCC(Cc2ccccc2)CC1 (centres undefined) | 3 | 19 | 6 | -5 | 84*
O=C1CC(C(=O)NC2CCCCC2)C2(CCCCC2)O1 (centres undefined) | -2 | 9 | -38 | 9 | 3
CCCn1nc(C(=O)Nc2ccc(S(=O)(=O)Nc3nccs3)cc2)c2ccccc2c1=O | -1 | 51* | -35 | -4 | 8
COC(=O)c1ccsc1NC(=O)C1COc2ccccc2O1 (centres undefined) | 1 | -1 | -10 | 31* | 1
O=C(CSc1nnc(SCc2ccccc2)s1)N/N=C/C=C/c1ccco1 | -5 | 106* | 45 | -11 | -7
C/C(=N\NC(=O)c1cccc(F)c1)c1ccc(Br)s1 | 1 | -18 | -7 | -27 | 4
O=C(Nc1ccc(Cl)cc1Cl)c1ccc(-c2ccccc2)cc1 | -3 | 70* | 4 | -1 | -6
CCC(c1nnnn1CCc1ccccc1)N1CCN(C(=O)c2ccco2)CC1 (centres undefined) | 0 | 25 | 19 | -5 | 75*
CCCC(=O)NNC(=O)CC(=O)Nc1ccccc1C(=O)O | x | -9 | -5 | x | -1
Cc1ccc(OCc2ccc(C(=O)Nc3nc4ccccc4n3Cc3ccccc3)o2)c([N+](=O)[O-])c1 | -2 | 28 | 68* | -45 | 16
CCCN(CCC)C1=CC(=[N+]2CCCC2)CC(C)(C)C1 | 0 | 13 | 2 | 4 | 1
NS(=O)(=O)c1ccc(NC(=S)Nc2ccc(C(=O)N3CCCCC3)cc2)cc1 | -3 | 10 | -38 | 4 | -17
COc1cccc(Oc2c(C)oc3c(CN4CCCC4)c(O)ccc3c2=O)c1 | x | -5 | 96* | x | 5
Cc1ccc2[nH]c3c(c2c1)CCN1C(=O)OC(C)(C)C31C (centres undefined) | -1 | 68* | -19 | 8 | -6
Cc1ccc(NC(=O)c2cc(N3C(=O)C=CC3=O)ccc2N2CCOCC2)cc1Cl | -19 | 56* | 11 | 14 | -27
COC(=O)CCN(C(=O)c1cccc(OC(C)=O)c1)c1ccccn1 | -4 | 0 | 52* | -3 | -14
CC[C@H](C)C(C(=O)N1CCN(C(=O)OC(C)(C)C)CC1)n1cc(C(Cc2ccc(O)cc2)NC(=O)OC(C)(C)C)nn1 (some centres undefined) | 0 | -7 | -8 | -5 | -4
CC(C)(C)CC(=O)O/N=C(\N)c1ccccn1 | -6 | -6 | 85* | 6 | 6
O=C(Nc1ccc(N2CCCCCC2)cc1)c1ccccc1Cl | -2 | 52* | -60 | -22 | 11
COc1ccc(-c2csc(Nc3ncccc3C)n2)cc1OC | 1 | 36 | -10 | 41* | 4
O=C(COc1ccccc1)N/N=C/c1cc2c(cc1[N+](=O)[O-])OCO2 | -3 | 19 | -26 | 0 | 6
Cc1ccc(-c2nnc(SCC(=O)N/N=C/c3ccc(C)s3)n2-c2ccccc2)cc1 | -5 | -20 | 32 | -6 | 22
SMILES | Bim-Mcl-1 | Mcl1-Noxa inh | Mcl1 Bid PPI | Arbovirus inh | 14-3-3 Bad inh
Cc1onc(-c2ccc(Cl)cc2Cl)c1-c1csc(N/N=C/c2ccccc2Cl)n1 | x | -4 | -17 | x | -1
Cn1cc(C(=O)CCl)c2ccccc21 | -3 | -2 | -7 | -38 | -7
CCCCn1c(SCc2cccc([N+](=O)[O-])c2)nc2ccsc2c1=O | -3 | 1 | -18 | 34* | -9
C(=N\c1nc2ccccc2n1CCN1CCOCC1)/c1cccs1 | -1 | 4 | -26 | 6 | -8
C/C(=N/NC(=O)c1cc(O)c(O)c(O)c1)c1ccc([N+](=O)[O-])cc1 | 8 | 59* | -50 | 7 | -3
CC(=O)Nc1sc(N/N=C\c2ccc(O)cc2)nc1-c1cccs1 | x | 104* | -71 | x | 4
COc1cccc(-n2c(Cc3cc(=O)[nH]c(=O)[nH]3)nnc2SCc2cccc(C(F)(F)F)c2)c1 | -3 | -22 | -9 | 8 | -4
O=C(Nc1ccc(N2CCOCC2)cc1)Nc1ccc(Cl)c(Cl)c1 | -131 | 82* | -21 | -8 | -11
C=CCNC(=S)N/N=C/c1ccc(C(F)(F)F)cc1 | 3 | 3 | -25 | -2 | -6
Cc1[nH]c2ccccc2c1CN1CCc2ccccc2C1 | 0 | x | 51* | -36 | 55
CCCC(=O)NCc1ccc2c(c1)cc(C)n2C | 0 | -5 | -53 | 4 | -20
COCCNC(=O)c1c(N)n(/N=C/c2ccc(F)cc2)c2nc3ccccc3nc12 | x | 13 | -8 | x | -8
Cc1ccc(-n2nc3ccc(NC(=O)C(C)C)cc3n2)cc1 | 1 | -2 | -31 | -12 | 20
Cc1oc(-c2ccccc2)[n+]([O-])c1C | -1 | x | x | -2 | x
O=C1CCC2S/C(=C/Nc3ccc(C(F)(F)F)cc3)C(=O)N12 (centres undefined) | 0 | 21 | -29 | 1 | -3
COc1cccc(-c2nc(Oc3cccc(C)c3C)c3ccccc3n2)c1O | -4 | 20 | 52* | 6 | 0
CCC1(c2ccccc2)NC(=O)N(Cc2ccc(C(=O)OC)cc2)C1=O (centres undefined) | -4 | 8 | -6 | 5 | 8
O=[N+]([O-])c1ccc(Cl)c(-c2ccc(/C=N/c3c(-c4ccco4)nc4ccccn34)o2)c1 | 2 | 41 | 55* | -7 | 46
CC1CN(S(=O)(=O)c2cccc(C(=O)OC/C(O)=C(\C#N)c3nc4ccccc4[nH]3)c2)CC(C)O1 (centres undefined) | -3 | 6 | -24 | -16 | -6
C#CCn1c(=NC(=O)c2sc3ccccc3c2Cl)sc2cc(S(N)(=O)=O)ccc21 | -4 | -32 | -21 | -22 | 77*[fluorescence artefact?]
CCN(CC)C(=O)COC(=O)c1cc(-c2ccc(OC)cc2)nc2ccccc12 | -4 | -8 | 97* | 15 | 6
CCOCCn1c(CN2CCc3ccccc3C2)nc2c1c(=O)n(C)c(=O)n2C | x | 25 | -4 | x | -18
COc1cccc(/C=C/C(=O)OCC(=O)Nc2ccc(Cl)c(S(=O)(=O)N(C)C)c2)c1 | -2 | 9 | -8 | 1 | -9
COc1ccc(CN2CCN(CCCCOc3ccc(Cl)cc3)CC2)c(OC)c1OC | -5 | 37 | 34 | 0 | 47
O=[N+]([O-])c1ccc(O)c(/C=N/Nc2nn[nH]n2)c1 | 3 | 2 | -78 | 15 | -16
COc1ccc(/C=N/Nc2snc(SC)c2C#N)cc1OC | 0 | 67* | 19 | 26 | 22
CCN(CC)C(=O)COC(=O)c1cc(-c2ccco2)nc2ccccc12 | 3 | 90* | -40 | 11 | 24
COc1cc(C=O)ccc1OS(=O)(=O)c1ccc(NC(C)=O)cc1 | -4 | 5 | 53* | -1 | 14
CC(C)c1ccc(S(=O)(=O)N2CCN(CCC(=O)Nc3ccc(N(C)C)cc3)CC2)cc1 | 0 | 72* | -33 | -7 | -3
